SARS PLpro yeast = SARS-CoV PLP inhibition in yeast. S. cerevisiae expressing SARS-CoV PLpro, growth rescue. Potency, µM (doses to about 32.9 µM), without a hit: at the highest dose activity, positive = growth rescue, usual class: activators. hit rate 0.19% among 330,000. AID 485353; calls by dose curve; note: 0% is about no effect; nearly all actives have a fitted effect of over 55% in size
TbPYK inhibitor = blocks Trypanosoma brucei pyruvate kinase; Q57TT1; TbPYK enzyme, Kinase-Glo Plus ATP luminescence, 45 min; Potency, µM (top dose mostly 76.8 µM), for inactives: at the highest dose activity, negative = inhibition, most hits filed as inhibitors; hit rate 0.12% among 410,000; AID 624173; note: % is set by controls: 0 for no effect and ±100 for the full control effect; nearly all actives have a fitted effect of over 50% in size
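Quantitative HTS: titrated library compounds versus trypanosomal pyruvate kinase in TEA buffer (pH 7.2) containing KCl, MgCl2, BSA and Tween-20. Reactions were initiated with ADP, 130 uM final. Kinase-Glo Plus luminescence was read after 45 min at RT.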
LmPK inhibitor = inhibitors of Leishmania mexicana pyruvate kinase; Q27686; purified LmPK, Kinase-Glo ATP luminescence, 1 h; Potency, µM (doses to about 57.5 µM), for the others: at the top dose activity change, negative = inhibition, hits mostly inhibitors; hit rate 0.37% among 290,000; AID 1721; note: % is set by controls: 0 for no effect and ±100 for the full control effect
Target sequence (Q27686 whole entry, looked up): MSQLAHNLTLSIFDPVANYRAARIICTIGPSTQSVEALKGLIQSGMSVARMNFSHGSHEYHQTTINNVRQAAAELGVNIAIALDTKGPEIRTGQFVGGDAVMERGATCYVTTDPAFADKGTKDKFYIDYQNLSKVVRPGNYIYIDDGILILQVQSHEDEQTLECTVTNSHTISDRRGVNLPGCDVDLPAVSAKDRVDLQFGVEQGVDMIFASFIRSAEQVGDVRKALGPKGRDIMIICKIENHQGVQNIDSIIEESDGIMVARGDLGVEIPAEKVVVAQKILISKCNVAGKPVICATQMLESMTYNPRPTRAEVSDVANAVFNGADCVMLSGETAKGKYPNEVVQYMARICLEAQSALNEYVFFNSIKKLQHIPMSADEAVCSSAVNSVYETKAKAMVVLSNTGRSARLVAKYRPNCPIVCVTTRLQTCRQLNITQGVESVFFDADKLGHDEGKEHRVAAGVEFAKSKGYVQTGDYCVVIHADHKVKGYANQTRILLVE
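ATP generated from ADP (0.1 mM) and PEP (0.5 mM) by 0.1 nM LmPK over 1 h at room temperature (pH 7.2 imidazole buffer) was detected by coupled luciferase luminescence. Values were normalized to uninhibited and no-enzyme wells.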
RE007 growth inh = less growth of the S. pombe RE007 Vpr strain. AID 651644. hit rate 0.21% among 360,000. S. pombe RE007 Vpr strain, BacTiter-Glo ATP luminescence, 24 h. Potency, µM (titrated, usually from 92.2 µM), without a hit: at the top dose activity change, negative = less growth, actives largely listed as inhibitors; active = well fitted falling curve with a large enough effect; inconclusive = small, poorly fitted or top-dose-only effect; inactive = no such curve, though single readings can be large or run the other way; note: % is set by controls: 0 for no effect and ±100 for the full control effect; nearly all actives have a fitted effect of over 50% in size
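Fission yeast RE007 carrying one integrated HIV-1 vpr copy, seeded at OD 0.01 in PMG+AL medium with 23 nL pinned compound. Grown 24 h at 30 degrees; viability read by BacTiter-Glo luminescence after 5 min.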
Giardia FBPA inh-1 = inhibitors of Giardia lamblia fructose-1,6-bisphosphate aldolase; A8B2U2; purified Giardia FBPA; Potency, µM (titrated, usually from 59.6 µM), for inactives: at the highest dose activity, negative = inhibition, most hits filed as inhibitors; hit rate 0.71% among 290,000; AID 2451; note: % is set by controls: 0 for no effect and ±100 for the full control effect; nearly all actives have a fitted effect of over 55% in size
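Giardia FBPA (40 nM reagent) was preincubated 10 min at RT with compound (up to 57.5 uM final), then substrate plus GAPDH/TPI/NAD/arsenate coupling system with diaphorase/resazurin was added; resorufin fluorescence (525/598 nm) was read after 20 min.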
Giardia growth = blocks growth of Giardia lamblia trophozoites; Giardia lamblia trophozoite growth inhibition; Potency, µM (top dose mostly 57.5 µM), for the others: at the highest dose activity change, negative = inhibition, usual class: inhibitors; hit rate 5% among 1,500; shares compounds with Giardia FBPA inh-1; AID 2785;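 note: trophozoites exposed to compound for 48 h at 37 °C; % is set by controls: 0 for no effect and ±100 for the full control effect; nearly all actives have a fitted effect of over 70% in size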
Mammalian tox = toxic to mammalian cells in Giardia aldolase counter-screen | shares compounds with Giardia FBPA inh-1 | mammalian cell viability counter-screen, qHTS | Potency, µM (top dose mostly 57.5 µM), inactives show top-dose viability change, negative = toxicity, hits mostly inhibitors | hit rate 4% among 1,500 | AID 2786;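 note: Chinese hamster ovary cells used as mammalian cytotoxicity surrogate; viability measured as cellular ATP by luminescence; compound exposure lasted 48 h before reading; % is set by controls: 0 for no effect and ±100 for the full control effect; nearly all actives have a fitted effect of over 60% in size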
Giardia FBPA inh-2 = confirmation of Giardia fructose-bisphosphate aldolase inhibitors. purified Giardia aldolase enzyme activity, qHTS. Potency, µM (series often up to 57.5 µM), inactives show at the highest dose activity change, negative = inhibition, hits mostly inhibitors. hit rate 5% among 1,500. shares compounds with Giardia FBPA inh-1; note: % is set by controls: 0 for no effect and ±100 for the full control effect; nearly all actives have a fitted effect of over 45% in size
Rabbit aldolase = rabbit FBP aldolase inhibition by Giardia aldolase hits; shares compounds with Giardia FBPA inh-1; Rabbit muscle FBPA enzyme inhibition, selectivity counter-screen; Potency, µM (top dose mostly 57.5 µM), for the others: top-dose activity, negative = inhibition, usual class: inhibitors; hit rate 4% among 1,500; AID 2794; note: % is set by controls: 0 for no effect and ±100 for the full control effect; nearly all actives have a fitted effect of over 60% in size
GAPDH counter = counter-screen for Giardia aldolase inhibitors: GAPDH coupling enzyme; shares compounds with Giardia FBPA inh-1; GAPDH coupling enzyme counterscreen, biochemical, qHTS; Potency, µM (titrated, usually from 57.5 µM), for the others: at the top dose activity change, negative = inhibition, most hits filed as inhibitors; hit rate 6% among 1,500; note: % is set by controls: 0 for no effect and ±100 for the full control effect; nearly all actives have a fitted effect of over 55% in size
* marks the source's active call; other numbers are inactive results; ? = inconclusive; / = no result given; [ ] = another dose, or the depositor's remark. The list is not random: actives were taken first. Their share in the collection is about 1.1%. Unless noted, calls come from the whole dose curve; as a rule, active = well fitted curve in the direction sought with a large enough effect; inconclusive = small, poorly fitted or top-dose-only effect, or another doubt; inactive = no such curve, though single readings can be large; an effect the other way counts as inactive or inconclusive. Potency is the fitted concentration of half-maximal effect.

SMILES | SARS PLpro yeast | TbPYK inhibitor | LmPK inhibitor | RE007 growth inh | Giardia FBPA inh-1 | Giardia growth | Mammalian tox | Giardia FBPA inh-2 | Rabbit aldolase | GAPDH counter
NCCCNCCCCNC(=O)C(O)NC(=O)CCCCCCN=C(N)N (stereo unspecified) | / | 0.0% | / | / | / | / | / | / | / | /
COc1ccc(/C=C2\CCc3c2nc2ccccc2c3C(=O)O)cc1OC | 0.1% | 5.7% | 1.0% | -15.2% | -16.4% | / | / | / | / | /
O=C(O)CCCCCN1C(=O)/C(=C\c2ccc(-c3ccc(Cl)cc3)o2)SC1=S | -1.3% | -3.3% | -6.5% | 20.0% | 15.8µM* | 10.9%[10.4 µM] | 4.2% | -4.0% | 3.1% | 14.8%
CC(=O)Nc1ccc(NCC(O)COc2ccccc2)cc1 (stereo unspecified) | 7.1% | -12.8% | -2.0% | -12.0% | -3.2% | / | / | / | / | /
N#Cc1c(N)sc(=S)c2c1CCCC2 | 6.6% | -12.9% | 5.0% | -22.5% | 17.7µM* | ? | 2.2% | -16.1% | -14.7% | -19.1%
CCN(C(=O)c1cc(S(=O)(=O)N2CCOCC2)cn1C)c1ccc(OC)cc1 | / | 1.7% | / | / | / | / | / | / | / | /
COc1ccccc1CN1CCN(C(=O)c2ccco2)CC1 | -1.7% | 1.1% | 0.0% | 0.9% | ? | / | / | / | / | /
CCCCCCC(=O)O[C@@H]1CC[C@H]2[C@@H]3CCc4cc(O)ccc4[C@H]3CC[C@]12C | / | -11.8% | / | / | / | / | / | / | / | /
C[C@@H]1O[C@@H](OC2CC(O)C3(CO)C4C(CCC3(O)C2)C2(O)CCC(C3=CC(=O)OC3)C2(C)C[C@H]4O)[C@H](O)[C@H](O)[C@H]1O (stereo partly specified) | / | / | / | / | 2.1% | / | / | / | / | /
Cc1cccc(NS(=O)(=O)c2ccc3c(c2)CC(C)N3C(=O)C2CCC2)c1C (stereo unspecified) | / | 9.7% | / | / | / | / | / | / | / | /
O=C(c1ccccc1)c1ccccc1N1C(=O)C=CC1=O | -6.5% | 5.01µM* | 14.1µM* | 35.5µM* | 15.8µM* | -7.3%[10.4 µM] | 7.1% | -9.7% | -18.7% | -20.6%
COc1ccc(S(=O)(=O)Nc2cccc3ccc(O)cc23)cc1 | / | -6.8% | / | 24.5% | / | / | / | / | / | /
CN(CCOc1ccccc1)CC(=O)Nc1ccc(Cl)cc1[N+](=O)[O-] | -15.4% | 23.3% | 0.9% | 1.0% | 22.3µM* | ? | 3.4% | 1.7% | -1.5% | 12.8%
O=C1c2cccc(O)c2C(=O)c2c(O)cccc21 | -32.5% | -2.6% | 2.6% | / | -18.4% | / | / | / | / | /
Cc1ccc(C(=O)Nc2ccc(N3CCCCC3)cc2)cc1 | 4.7% | -5.5% | / | / | / | / | / | / | / | /
c1cc2c(cc1NC1CCCCCC1)OCO2 | 0.8% | -37.6% | -10.1% | -15.1% | 25.1µM* | 98.2% | -6.1% | 7.08µM* | ? | -29.9%
Cc1ccc(NC(=O)CN(C)C2CCCCC2)cc1Cl | 4.5% | -4.3% | -6.4% | 7.9% | 20µM* | 18.1% | 1.6% | 7.8% | 1.8% | 1.3%
Oc1c(/C=N/c2ncn[nH]2)ccc2ccccc12 | 0.0% | -0.2% | -21.1% | -5.4% | 8.89µM* | 19.5% | 6.0% | 8.91µM* | 39.8µM* | ?
COCCNC(=O)C1CCN(Cc2cc3ccccc3n2Cc2ccc(C)cc2)CC1 | / | 2.4% | / | / | / | / | / | / | / | /
COc1ccc(CCNC(=O)Cn2c(=O)nc(-c3ccccc3F)c3cc(Cl)ccc32)cc1OC | / | -6.3% | / | / | / | / | / | / | / | /

High-throughput results: PubChem, National Center for Advancing Translational Sciences (NCATS)
